# Where two headings read alike, the source gives them in different places.
# Experiments:
# Design in all cases: species or system human, MV4-11 + K-562 + COLO205 + SK-N-BE2 + OVCAR-8
# [1] = tested on: CDC42BPG; settings: read-out: apparent Kd, compound concentrations: 100 nM and 1000 nM (sheet 'Samples'), n = 1
# [2] = tested on: DDR1; settings: read-out: apparent Kd; compound concentrations: 100 nM and 1000 nM (sheet 'Samples'), CATDS: 0.140210166469808; n = 1
# [3] = tested on: T1, DJA1; settings: read-out: apparent Kd; compound concentrations: 100 nM and 1000 nM (sheet 'Samples'), CATDS: 0.100265839502576; n = 1
# T1 construct: gene DNAJA1
# [4] = tested on: FLT3; settings: read-out: apparent Kd; compound concentrations: 100 nM and 1000 nM (sheet 'Samples'), CATDS: 0.118432535218852; n = 1
# [5] = tested on: PIK3C3; settings: read-out: apparent Kd; compound concentrations: 100 nM and 1000 nM (sheet 'Samples'), CATDS: 0.105221440009215; n = 1
# [6] = tested on: PIK3CA; settings: read-out: apparent Kd; compound concentrations: 100 nM and 1000 nM (sheet 'Samples'), CATDS: 0.28704207187710601; n = 1
# [7] = tested on: PIK3CG; settings: read-out: apparent Kd; compound concentrations: 100 nM and 1000 nM (sheet 'Samples'), CATDS: 0.108238843984754; n = 1
# [8] = tested on: RET; settings: read-out: apparent Kd; compound concentrations: 100 nM and 1000 nM (sheet 'Samples'), CATDS: 0.12612517113031699; n = 1
# [9] = tested on: MYLK3; settings: read-out: apparent Kd; compound concentrations: 100 nM and 1000 nM (sheet 'Samples'), CATDS: 0.26108904226554702; n = 1
# [10] = tested on: NLK; settings: read-out: apparent Kd; compound concentrations: 100 nM and 1000 nM (sheet 'Samples'), CATDS: 0.267890772302949; n = 1
# [11] = tested on: TNIK; settings: read-out: apparent Kd; compound concentrations: 100 nM and 1000 nM (sheet 'Samples'), CATDS: 0.264395551516103; n = 1
# [12] = tested on: FLT4; settings: read-out: apparent Kd; compound concentrations: 100 nM and 1000 nM (sheet 'Samples'), CATDS: 0.57222186491760196; n = 1
# [13] = tested on: PLK1; settings: read-out: apparent Kd; compound concentrations: 100 nM and 1000 nM (sheet 'Samples'), CATDS: 0.18184890704530299; n = 1
# [14] = tested on: RIPK2; settings: read-out: apparent Kd; compound concentrations: 100 nM and 1000 nM (sheet 'Samples'), CATDS: 0.227728306624736; n = 1
# [15] = tested on: CDC42; settings: read-out: apparent Kd; compound concentrations: 100 nM and 1000 nM (sheet 'Samples'), CATDS: 0.328417840290395; n = 1
# [16] = tested on: CDK6; settings: read-out: apparent Kd; compound concentrations: 100 nM and 1000 nM (sheet 'Samples'), CATDS: 0.35899533679328099; n = 1
# [17] = tested on: MAP2K1; settings: read-out: apparent Kd; compound concentrations: 100 nM and 1000 nM (sheet 'Samples'), CATDS: 0.31550250727948498; n = 1
# [18] = tested on: CDC42BPA; settings: read-out: apparent Kd; compound concentrations: 100 nM and 1000 nM (sheet 'Samples'), CATDS: 4.4382649306469998E-2; n = 1
# [19] = tested on: CDC42BPB; settings: read-out: apparent Kd; compound concentrations: 100 nM and 1000 nM (sheet 'Samples'), CATDS: 5.2868246392704099E-2; n = 1
# [20] = tested on: CDC7; settings: read-out: apparent Kd; compound concentrations: 100 nM and 1000 nM (sheet 'Samples'), CATDS: 6.9489626335847196E-2; n = 1
# [21] = tested on: CLK4; settings: read-out: apparent Kd; compound concentrations: 100 nM and 1000 nM (sheet 'Samples'), CATDS: 5.9316803085408598E-2; n = 1
# [22] = tested on: GSK3A; settings: read-out: apparent Kd; compound concentrations: 100 nM and 1000 nM (sheet 'Samples'), CATDS: 0.14981802566128199; n = 1
# [23] = tested on: GSK3B; settings: read-out: apparent Kd; compound concentrations: 100 nM and 1000 nM (sheet 'Samples'), CATDS: 0.15901528532749901; n = 1
# [24] = tested on: LATS1; settings: read-out: apparent Kd; compound concentrations: 100 nM and 1000 nM (sheet 'Samples'), CATDS: 0.14331063333654301; n = 1
# [25] = tested on: NQO1; settings: read-out: apparent Kd; compound concentrations: 100 nM and 1000 nM (sheet 'Samples'), CATDS: 4.4968257492060203E-2; n = 1
# [26] = tested on: PKN1; settings: read-out: apparent Kd; compound concentrations: 100 nM and 1000 nM (sheet 'Samples'), CATDS: 5.3241919532380499E-2; n = 1
# [27] = tested on: PKN2; settings: read-out: apparent Kd; compound concentrations: 100 nM and 1000 nM (sheet 'Samples'), CATDS: 0.153152330435843; n = 1
# [28] = tested on: PKN3; settings: read-out: apparent Kd; compound concentrations: 100 nM and 1000 nM (sheet 'Samples'), CATDS: 4.6811653986635102E-2; n = 1
# [29] = tested on: ROCK1; settings: read-out: apparent Kd; compound concentrations: 100 nM and 1000 nM (sheet 'Samples'), CATDS: 5.1294364781544602E-2; n = 1
# [30] = tested on: ROCK2; settings: read-out: apparent Kd; compound concentrations: 100 nM and 1000 nM (sheet 'Samples'), CATDS: 6.2443237217646497E-2; n = 1
# [31] = tested on: RPS6KA5; settings: read-out: apparent Kd; compound concentrations: 100 nM and 1000 nM (sheet 'Samples'), CATDS: 4.9211147170022597E-2; n = 1
# [32] = tested on: RPS6KB1; settings: read-out: apparent Kd; compound concentrations: 100 nM and 1000 nM (sheet 'Samples'), CATDS: 0.131217569210515; n = 1
# [33] = tested on: CAMK2B; settings: read-out: apparent Kd; compound concentrations: 100 nM and 1000 nM (sheet 'Samples'), CATDS: 0.21240793687588; n = 1
# [34] = tested on: CAMK2D; settings: read-out: apparent Kd; compound concentrations: 100 nM and 1000 nM (sheet 'Samples'), CATDS: 0.22355141461127601; n = 1
# [35] = tested on: CAMK2G; settings: read-out: apparent Kd; compound concentrations: 100 nM and 1000 nM (sheet 'Samples'), CATDS: 0.16282933819825701; n = 1
# [36] = tested on: MAPK14; settings: read-out: apparent Kd; compound concentrations: 100 nM and 1000 nM (sheet 'Samples'), CATDS: 0.12639229047772599; n = 1
# [37] = tested on: MAPK1; settings: read-out: apparent Kd; compound concentrations: 100 nM and 1000 nM (sheet 'Samples'), CATDS: 0.13886491205571; n = 1
# [38] = tested on: MTHFD1; settings: read-out: apparent Kd; compound concentrations: 100 nM and 1000 nM (sheet 'Samples'), CATDS: 0.112540621038884; n = 1
# [39] = tested on: STK16; settings: read-out: apparent Kd; compound concentrations: 100 nM and 1000 nM (sheet 'Samples'), CATDS: 0.103320343146107; n = 1
structure (smiles),measurement,setting,value
CN1CCN(CCCNc2nc3ccc(Oc4ccc(NC(=O)Nc5cc(C(F)(F)F)ccc5F)cc4)cc3[nH]2)CC1.Cl [GW700494A],potency estimated from few doses,[1]; CATDS: 0.120544348793502,1130 nM
same,potency estimated from few doses,[2],826 nM
same,potency estimated from few doses,[3],1780 nM
same,potency estimated from few doses,[4],1170 nM
same,potency estimated from few doses,[5],1560 nM
same,potency estimated from few doses,[6],263 nM
same,potency estimated from few doses,[7],1450 nM
same,potency estimated from few doses,[8],1020 nM
O=C(Nc1n[nH]c2cc(-c3ccccc3)ccc12)C1CC1 [SB-732941],potency estimated from few doses,[1]; CATDS: 0.214831425335373,2210 nM
same,potency estimated from few doses,[9],1450 nM
same,potency estimated from few doses,[10],1380 nM
same,potency estimated from few doses,[11],1420 nM
COc1cc2nccc(Nc3ccc(OCc4ccc(NC(C)=O)cc4)cc3)c2cc1OC.Cl [GW440135A],potency estimated from few doses,[1]; CATDS: 0.22924434609497199,1070 nM
same,potency estimated from few doses,[12],185 nM
same,potency estimated from few doses,[13],2130 nM
same,potency estimated from few doses,[14],1090 nM
COc1ccc(-c2nn3ncccc3c2-c2ccnc(Nc3cccc(C(F)(F)F)c3)n2)cc1 [GW827105X],potency estimated from few doses,[1]; CATDS: 1,1920 nM
Cc1ccc(NC(=O)c2ccc(Cl)c(Cl)c2)cc1-c1ccc(C(=O)Nc2ccncc2)cc1 [GSK1398460A],potency estimated from few doses,[1]; CATDS: 1,1100 nM
CCn1c(-c2ccccn2)nc2cnccc21 [SB-736398],potency estimated from few doses,[15],1930 nM
same,potency estimated from few doses,[16],1630 nM
same,potency estimated from few doses,[17],2100 nM
Nc1nonc1-c1nc2cnccc2n1C1CCCCC1 [SB-734117],potency estimated from few doses,[18],2000 nM
same,potency estimated from few doses,[19],1000 nM
same,potency estimated from few doses,[20],446 nM
same,potency estimated from few doses,[21],693 nM
same,potency estimated from few doses,[22],91.8 nM
same,potency estimated from few doses,[23],83.3 nM
same,potency estimated from few doses,[24],98.8 nM
same,potency estimated from few doses,[25],1880 nM
same,potency estimated from few doses,[26],977 nM
same,potency estimated from few doses,[27],88.5 nM
same,potency estimated from few doses,[28],1580 nM
same,potency estimated from few doses,[29],1110 nM
same,potency estimated from few doses,[30],596 nM
same,potency estimated from few doses,[31],1300 nM
same,potency estimated from few doses,[32],115 nM
N#Cc1cccc(C(=O)NC2CCN(c3ccnc(Nc4ccc(F)cc4)n3)C2)c1 (stereo not shown) [GSK1379708A],potency estimated from few doses,[33],395 nM
same,potency estimated from few doses,[34],364 nM
same,potency estimated from few doses,[35],631 nM
same,potency estimated from few doses,[36],1100 nM
same,potency estimated from few doses,[37],879 nM
same,potency estimated from few doses,[38],1500 nM
same,potency estimated from few doses,[39],1980 nM

# — PMC11062922 (Nature Chemical Biology, 2023)
